In PubChem BioAssay (NCATS):
Results filed as inconclusive are left out. A number with no mark means an inactive call. Calls come from the whole dose curve; as a rule, active = well fitted cell-killing curve with a large enough effect; inconclusive = small, poorly fitted or top-dose-only effect; inactive = flat fitted curve, though single readings scatter.

Experiment: Cell Viability - LYMP2-006 (AID 978); note: nearly all actives have a fitted effect of over 60% in size
Conditions: LYMP2-006 lymphoblastoid cell viability, qHTS; series mostly up to 92.2 µM; activity change, negative = cytotoxicity: at the top concentration
Excerpt: NIH Chemical Genomics Center [NCGC]
NIH Molecular Libraries Screening Centers Network [MLSCN]
National Institutes of Environmental Health Sciences [NIEHS]
National Toxicology Program [NTP]
We have developed a 1536-well cell-based assay for quantitative high throughput screening (qHTS) against a number of cell lines to determine in vitro cytotoxicity of small molecules. This particular assay uses a human lymphoblastoid cell line (LYMP2-006) purchased from Coriell Institute for Medical Research.
NCGC Assay Protocol Summary:
The CellTiter-Glo luminescent cell viability assay (Promega) is a homogeneous method to measure the number of viable cells in culture. The end point readout of this assay is based on quantitation of intracellular ATP, an indicator of metabolic activity, using the luciferase reaction. Luciferase catalyzes the oxidation of beetle Luciferin to oxyluciferin and light in the presence of ATP. The luminescent signal is proportional to amount of ATP present.
Using the CellTiter-Glo luminescent cell viability assay, the amount of cellular ATP was measured in the lymphoblastoid cell line with complete culture medium following compound treatment for 24 hours. The assay was performed in opaque white Kalypsys 1536-well plates. In the screen, tetraoctylammonium bromide was used as positive control. Library compounds were measured for their ability to cause acute toxicity in the cell line, as reflected by a decrease in intracellular ATP levels, in a concentration-dependent manner. […] AC50 values were determined from concentration-response data modeled with the standard Hill equation.
qHTS protocol for CellTiter Glo lymphoblastoid cellular assay
[Step] [Parameter] [Value] [Description]
1. Reagent; 5 uL; 2500 lymphoblastoid cells/well
2. Time; 5 hr; 37 C incubation
4. Controls; 23 nL; Tetraoctylammonium bromide 6.4pM to 92 uM
5. Time; 24 hr; 37 C incubation
6. Reagent; 5 uL; CellTiter Glo reagent
7. Time; 30 min; Room Temperature
8. Detection; Luminescence; Viewlux plate reader
Keywords: cell viability, cytotoxicity, lymphoblastoid cell line, luminescence, NTPHTS, NTPHTS_NCGC, NIEHS, DSSTox, MLSMR, MLSCN, NIH Roadmap, qHTS, NCGC
% is set by controls: 0 for no effect and ±100 for the full control effect.

| Structure (SMILES) | activity change, negative = cytotoxicity [%] |
| --- | --- |
| COC(=O)c1ccccc1C(=O)OC | 3.04 |
| O=Cc1ccccc1 | 6.76 |
| CC(=O)/C=C/c1ccccc1 | -11.2 |
| CC(C)COC(=O)c1ccccc1C(=O)OCC(C)C | -7.44 |
| c1ccc2c(c1)-c1cccc3cccc-2c13 | -2.96 |
| CC(C)(c1ccc(OCC2CO2)cc1)c1ccc(OCC2CO2)cc1 (stereo not drawn) | -22 |
| COC1=CC(=O)OC(CCc2ccc3c(c2)OCO3)C1 (stereo not drawn) | -29.8 |
| Oc1ccccc1Cl | 11.7 |
| c1ccc(Nc2ccc3ccccc3c2)cc1 | -1.61 |
| CCOc1cc(C=O)ccc1O | -8.47 |
| Cc1ccccc1O | 6.82 |
| CCOC(=O)c1ccccc1N | -1.28 |
| Oc1c(Cl)c(Cl)c(Cl)c(Cl)c1Cl | -13.7 |
